Source: PubChem BioAssay AID1159580 (chemical genetic matrix, 2015)
The campaign covered roughly 5,500 compounds. About 2,000 (36%) were called active. Not shown: some 18% with an inconclusive outcome. No stated cut-off is given here; in the data, active means normalized growth mostly below about 0.91 (no sharp cut-off); inconclusive means no clear call, values can overlap the other calls; inactive means mostly above about 0.92. Some of the results follow.

Assay: chemical genetic growth profiling, strain panel (AID 1159580);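 further: tested at 20 µM; growth read once vehicle control cultures reached saturation at 30 °C; 1 = growth at the plate median or of vehicle wells; lower values mean less growth of the strain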
Details: growth OD
[1] = S. cerevisiae deletion strains, locus YAL013W, strain DEP1, hits give low values
[2] = S. cerevisiae deletion strains, locus YBR229C, strain ROT2, hits give low values
[3] = S. cerevisiae deletion strains, locus YDL101C, strain DUN1, hits give low values
[4] = S. cerevisiae deletion strains, locus YDR150W, strain NUM1, hits give low values
[5] = S. cerevisiae deletion strains, locus YEL061C, strain CIN8, hits give low values
[6] = S. cerevisiae deletion strains, locus YGR078C, strain PAC10, hits give low values
[7] = S. cerevisiae deletion strains, locus YHR030C, strain SLT2, hits give low values
[8] = S. cerevisiae deletion strains, locus YHR087W, strain rtc3, hits give low values
[9] = S. cerevisiae deletion strains, locus YJL187C, strain SWE1, hits give low values
[10] = S. cerevisiae deletion strains, locus YJR043C, strain POL32, hits give low values
[11] = S. cerevisiae deletion strains, locus YJR075W, strain HOC1, hits give low values
[12] = S. cerevisiae deletion strains, locus YKL190W, strain CNB1, hits give low values
[13] = S. cerevisiae deletion strains, locus YLR039C, strain RIC1, hits give low values
[14] = S. cerevisiae deletion strains, locus YLR058C, strain SHM2 (second series), hits give low values
[15] = S. cerevisiae deletion strains, locus YLR085C, strain ARP6, hits give low values
[16] = S. cerevisiae deletion strains, locus YLR262C, strain YPT6, hits give low values
[17] = S. cerevisiae deletion strains, locus YML094W, strain GIM5, hits give low values
[18] = S. cerevisiae deletion strains, locus YMR219W, strain ESC1, hits give low values
[19] = S. cerevisiae deletion strains, locus YMR263W, strain SAP30, hits give low values
[20] = S. cerevisiae deletion strains, locus YMR307W, strain GAS1, hits give low values
[21] = S. cerevisiae deletion strains, locus YNL153C, strain GIM3, hits give low values
[22] = S. cerevisiae deletion strains, locus YNL298W, strain CLA4 (second series), hits give low values
[23] = S. cerevisiae deletion strains, locus YNL322C, strain KRE1, hits give low values
[24] = S. cerevisiae deletion strains, locus YNR030W, strain Alg12, hits give low values
[25] = S. cerevisiae deletion strains, locus YPL055C, strain LGE1, hits give low values
[26] = S. cerevisiae deletion strains, locus YPL241C, strain CIN2, hits give low values
[27] = S. cerevisiae deletion strains, locus YPR135W, strain CTF4, hits give low values
[28] = S. cerevisiae strains, strain wild type, hits give low values
[29] = S. cerevisiae deletion strains, locus YAL040C, strain CLN3, hits give low values
[30] = S. cerevisiae deletion strains, locus YDR363W, strain ESC2, hits give low values
[31] = S. cerevisiae deletion strains, locus YER002W, strain NOP16, hits give low values
[32] = S. cerevisiae deletion strains, locus YNL175C, strain NOP13, hits give low values
[33] = S. cerevisiae deletion strains, locus YNL197C, strain WHI3, hits give low values
[34] = S. cerevisiae deletion strains, locus YNL224C, strain SQS1, hits give low values
[35] = S. cerevisiae deletion strains, locus YOR083W, strain WHI5 (second series), hits give low values
[36] = S. cerevisiae deletion strains, locus YNL128W, strain TEP1, hits give low values
[37] = S. cerevisiae deletion strains, locus YOL006C, strain TOP1, hits give low values

Measured: normalized growth

CN(C(=O)Nc1ccccc1)n1cnc2ccccc2c1=O
inactive: [1] 0.999 | [2] 1.03 | [3] 1 | S. cerevisiae deletion strains, locus YDL134C, strain PPH21, hits give low values 1.03 | [4] 0.917 | [5] 1.02 | [6] 1.01 | [7] 1.01 | [8] 0.994 | [9] 1.01 | [10] 0.998 | [11] 1.04 | [12] 1.01 | [13] 1 | [14] 1.02 | [15] 1.04 | [16] 1.01 | [17] 1.03 | [18] 1.01 | [19] 0.994 | [20] 0.98 | [21] 1.01 | [22] 1 | [23] 1.01 | [24] 1.01 | [25] 1.05 | [26] 1.02 | [27] 1 | [28] 1.01

CCCCCCC(C)(C)c1ccc([C@@H]2C[C@H](O)CC[C@H]2CCCO)c(O)c1
inactive: [1] 1.01 | [29] 0.993 | [4] 0.986 | [30] 1.02 | [31] 0.977 | [20] 1.01 | [32] 0.915 | [33] 0.944 | [34] 0.922 | [23] 1.01 | [35] 0.897 | [25] 0.998
active: [21] 0.716

CCCCCN(CCCCC)C(=O)C(CCC(=O)O)NC(=O)c1ccc(Cl)c(Cl)c1 (configuration not stated)
inactive: [1] 1.01 | [29] 1 | S. cerevisiae deletion strains, locus YCL061C, strain MRC1 (second series), hits give low values 1 | [4] 0.993 | [30] 1.03 | [31] 0.991 | [7] 0.993 | S. cerevisiae deletion strains, locus YHR079C, strain IRE1, hits give low values 0.986 | S. cerevisiae deletion strains, locus YJL095W, strain BCK1, hits give low values 1.01 | S. cerevisiae deletion strains, locus YJR066W, strain TOR1, hits give low values 0.97 | [11] 1.02 | S. cerevisiae deletion strains, locus YLR113W, strain HOG1, hits give low values 0.952 | [20] 0.992 | [36] 0.963 | [32] 0.995 | S. cerevisiae deletion strains, locus YNL183C, strain NPR1, hits give low values 0.949 | [33] 0.986 | [34] 0.985 | [35] 0.95 | S. cerevisiae deletion strains, locus YOR231W, strain MKK1, hits give low values 0.983 | [25] 0.983 | S. cerevisiae deletion strains, locus YPL256C, strain CLN2, hits give low values 0.987

COC(=O)c1cc([N+](=O)[O-])ccc1N1CCOCC1
inactive: [1] 1.01 | [2] 1 | [3] 1.01 | [4] 0.98 | [5] 1.01 | [6] 1.01 | [7] 1.09 | [8] 1.02 | [9] 1 | [10] 0.991 | [11] 0.988 | [12] 1.01 | [13] 1.02 | [14] 1 | [15] 1.06 | [16] 1.01 | [17] 1.03 | [18] 1 | [19] 1 | [20] 1.06 | [21] 0.995 | [22] 1.05 | [23] 0.993 | [24] 1.03 | [37] 1.06 | [25] 1.02 | [26] 1.06 | [27] 1.04 | [28] 1.01

COc1cc([N+](=O)[O-])ccc1N1CCCC1
active: [1] 0.898 | [3] 0.882 | [6] 0.882 | [7] 0.302 | [9] 0.902 | [13] 0.554 | [14] 0.929 | [15] 0.605 | [16] 0.661 | [17] 0.865 | [18] 0.934 | [20] 0.445 | [21] 0.913 | [22] 0.775 | [23] 0.916 | [24] 0.862 | [37] 0.522 | [26] 0.858 | [27] 0.512 | [28] 0.867
inactive: [2] 0.941 | [4] 0.898 | [5] 0.912 | [8] 0.979 | [10] 0.951 | [11] 0.933 | [19] 0.928 | [36] 0.931 | [25] 0.946
